Screening data deposited in PubChem BioAssay by National Center for Advancing Translational Sciences (NCATS).
A selection: hits, their analogues and other compounds. The true share with any hit is near 5.8%.
RORg inh: inhibitors of mouse ROR gamma transcriptional activity | Drosophila S2 Gal4-RORgamma UAS-luciferase reporter, 20 h | Potency, µM (top dose mostly 53.6 µM), actives largely listed as inhibitors | actives 5.4% (n = 310,000) | AID 2551; also: nearly all actives have a fitted effect of over 60% in size
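Luciferase reporter read in Schneider cells carrying Gal4-RORγ (mouse) and UAS-Photinus luciferase; cells given compound 1 h before 700 uM copper sulfate induction, then incubated 20 h at ambient temperature.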
uPA generation: inhibitors of cell surface uPA generation. Potency, µM (titrated, usually from 38.3 µM), most hits filed as inhibitors. AID 540303. cell surface uPA generation assay, qHTS. actives 0.31% (n = 330,000); active = well fitted inhibition curve with a large enough effect; inconclusive = small, poorly fitted or top-dose-only effect; inactive = no such curve, though single readings can be large or run the other way; tested in mouse RAW 264.7 cells; also: nearly all actives have a fitted effect of over 55% in size
TRPV1 agonist: activates the human vanilloid receptor TRPV1; activation, % at 8.33 µM; AID 540275; actives 0.19% (n = 320,000); TRPV1-expressing cells, Fluo-8 calcium influx, agonist mode; Q8NER1; in the data active = activation above about 80%; inconclusive = between about 30% and that limit
Target sequence (Q8NER1 whole entry, looked up): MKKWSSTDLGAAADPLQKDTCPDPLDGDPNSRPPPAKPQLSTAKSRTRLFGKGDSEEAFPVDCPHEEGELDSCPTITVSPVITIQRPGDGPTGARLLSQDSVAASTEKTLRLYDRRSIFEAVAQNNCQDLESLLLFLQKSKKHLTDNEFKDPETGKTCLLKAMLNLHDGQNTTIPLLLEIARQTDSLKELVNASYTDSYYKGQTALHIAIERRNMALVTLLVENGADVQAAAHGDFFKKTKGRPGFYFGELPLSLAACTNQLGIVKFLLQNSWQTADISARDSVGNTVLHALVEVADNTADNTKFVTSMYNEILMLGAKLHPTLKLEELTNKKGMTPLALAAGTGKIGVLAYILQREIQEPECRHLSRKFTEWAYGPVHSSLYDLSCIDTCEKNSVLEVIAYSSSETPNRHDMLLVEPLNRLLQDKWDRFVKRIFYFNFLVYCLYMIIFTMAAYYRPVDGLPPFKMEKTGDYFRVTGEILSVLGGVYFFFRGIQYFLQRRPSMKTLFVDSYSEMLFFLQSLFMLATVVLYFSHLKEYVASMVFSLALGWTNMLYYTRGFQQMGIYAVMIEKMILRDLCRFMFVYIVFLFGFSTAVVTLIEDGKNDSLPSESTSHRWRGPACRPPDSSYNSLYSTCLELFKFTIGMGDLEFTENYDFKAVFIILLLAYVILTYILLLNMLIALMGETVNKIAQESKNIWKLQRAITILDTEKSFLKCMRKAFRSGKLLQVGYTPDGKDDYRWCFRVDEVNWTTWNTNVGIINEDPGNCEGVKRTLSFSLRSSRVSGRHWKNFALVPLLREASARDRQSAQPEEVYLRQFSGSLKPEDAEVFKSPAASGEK
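Fluo-8 calcium influx in TRPV1-expressing cells, kinetic read (ex 480/em 520 nm). Compound added and read 3 min for agonist activity, followed by capsaicin at EC20 final and 2 min further read for enhancement.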
VP16 counter: Gal4-VP16 reporter inhibition counter-screen; Drosophila S2 Gal4-VP16 UAS-luciferase, luminescence, 20 h; Potency, µM (doses to about 53.6 µM), usual class: inhibitors; actives 3.5% (n = 310,000); AID 2546;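 also: Gal4-VP16 expression switched on by copper sulfate through the metallothionein promoter; nearly all actives have a fitted effect of over 50% in size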
TRPV1 PAM: potentiators of human vanilloid receptor 1 (TRPV1). TRPV1-expressing cells, Fluo-8 calcium influx, capsaicin EC20 potentiation. potentiation, % at 8.33 µM. actives 0.02% (n = 320,000). AID 540277; in the data active = potentiation above about 80%; inconclusive = between about 30% and that limit
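Cells expressing TRPV1 were dye-loaded with Fluo-8 and read kinetically: 10 s baseline, 3 min after compound (agonist portion), then 2 min after EC20 capsaicin (allosteric enhancer portion). Calcium-bound dye fluorescence at 480/520 nm.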
Numbers stand for hits; 0 = inactive; ? = inconclusive; - = no result given; [ ] = another dose, or the depositor's remark. Unless noted, calls follow the shape of the dose curve; as a rule, active = well fitted curve in the direction sought with a large enough effect; inconclusive = small, poorly fitted or top-dose-only effect, or another doubt; inactive = no such curve, though single readings can be large; an effect the other way counts as inactive or inconclusive.

SMILES	RORg inh	uPA generation	TRPV1 agonist	VP16 counter	TRPV1 PAM
CC1Cc2ccccc2N1C(=O)CSc1nnc(-c2ccccc2)c(-c2ccccc2)n1 (stereo not drawn)	0	0	0	0	0
COCCCNC(=S)Nc1ccc(C)cc1	?	0	0	0	0
COc1cccc(C(=O)NNC2=C(C(=O)C(F)(F)F)CCC2)c1	5.62µM	0	0	?	0
CCCN(CC1CC1)C(=S)NC(=O)C1CC1	4µM	0	0	13µM	0
CN(C)c1ncc2nc(-c3ccccc3)c(=O)n(CCc3ccccc3)c2n1	0	-	-	0	-
CC(=O)Nc1c(C)ccc2nsnc12	?	0	0	0	0
CC[C@H](C)[C@H](NC(=O)[C@H](Cc1ccc(O)cc1)NC(=O)[C@H](Cc1cnc[nH]1)NC(=O)[C@H](CCCNC(=N)N)NC(=O)[C@H](CC(C)C)NC(=O)[C@H](C)NC(=O)[C@H](CO)NC(=O)[C@H](Cc1ccc(O)cc1)NC(=O)[C@H](Cc1ccc(O)cc1)NC(=O)[C@H](CCCNC(=N)N)NC(=O)[C@H](C)NC(=O)[C@H](CCSC)NC(=O)[C@H](CC(=O)O)NC(=O)[C@H](CCC(=O)O)NC(=O)[C@H](C)NC(=O)[C@@H]1CCCN1C(=O)[C@H](C)NC(=O)[C@H](CC(=O)O)NC(=O)[C@H](CCC(=O)O)NC(=O)CNC(=O)[C@@H]1CCCN1C(=O)[C@H](CC(N)=O)NC(=O)[C@H](CC(=O)O)NC(=O)[C@@H]1CCCN1C(=O)[C@H](CCCCN)NC(=O)[C@H](CO)NC(=O)[C@@H]1CCCN1C(=O)[C@@H](N)Cc1ccc(O)cc1)C(=O)N[C@@H](CC(N)=O)C(=O)N[C@@H](CC(C)C)C(=O)N[C@@H](CC(C)C)C(=O)N[C@H](C(=O)N[C@@H](CCCNC(=N)N)C(=O)N1CCC[C@H]1C(=O)N[C@@H](CCCNC(=N)N)C(=O)N[C@@H](Cc1ccc(O)cc1)C(N)=O)[C@@H](C)O	0	-	-	0	-
O=C(CCC1CCCC1)NNC(=O)c1ccccc1O	-	0	0	-	0
CCOc1cc(/C=N/NC(=O)c2cccnc2)ccc1O	0	0	0	0	0
O=C(CN1CCCC1)NN=C(c1ccccc1)c1ccccc1	0	0	0	0	0
CCn1c(SCC(=O)NCc2ccco2)nc2ccccc2c1=O	0	0	0	0	0
C/C(=N\Nc1ccc2nncn2n1)c1ccc(Cl)s1	0	0	114.8	0	0
COc1cccc(CNC(=O)C2CCN(S(=O)(=O)c3ccc4c(c3)OCCO4)CC2)c1	0	0	0	0	0
Cc1cc(C)c2c(c1)C1C=CCC1C(C(=O)O)N2 (stereo not drawn)	-	-	0	-	0
Cn1c(CSCc2ccc(F)cc2)nnc1SCC(=O)N1CCN(c2ccccc2)CC1	?	0	0	?	0
S=C(NCc1ccco1)Nc1cc(-c2ccccc2)[nH]n1	6.3µM	0	0	?	0
Cc1onc(-c2ccccc2)c1C(=O)Nc1nnc(COc2ccc(Cl)cc2)s1	?	0	0	0	0
O=C1C2C3C=CC(C3)C2C(=O)N1CCCCCCN1C(=O)C2C3C=CC(C3)C2C1=O (stereo not drawn)	?	0	0	0	0
C=CCNC(=S)Nc1sc2c(c1C(=O)OCC)CC(C(C)C)OC2 (stereo not drawn)	5µM	0	0	4.5µM	0
CC(=O)Nc1ccc(NC(=S)NC(=O)C2CC2)cc1	0	0	0	0	0
S=C1NC2=C(CCCC2)C2(CCCCC2)N1	2µM	0	0	1.78µM	0
C[C@@H](NC(=O)c1nc[nH]c1C(=O)N[C@@H](Cc1ccccc1)C(=O)OC(C)(C)C)c1ccccc1	3.98µM	0	0	7.08µM	0
Fc1ccc(C(CNC(=S)NC2CCCCC2)N2CCOCC2)cc1 (stereo not drawn)	8.91µM	0	0	?	0
O=C(N/N=C/c1cc(Cl)cc(Cl)c1O)c1ccncc1	3.2µM	3.2µM	0	?	0
CN1CCN(C(=S)Nc2ccc(Oc3ccccc3)cc2)CC1	11µM	0	?	0	0
SMILES	RORg inh	uPA generation	TRPV1 agonist	VP16 counter	TRPV1 PAM
COCC(C)n1c(C)cc(C(=O)COC(=O)c2c(NC(C)=O)sc(C)c2C)c1C (stereo not drawn)	4.47µM	0	0	0	0
COc1ccc(N2CCN(C(=O)c3ccc(Cn4nc(C)c([N+](=O)[O-])c4C)o3)CC2)cc1	-	?	0	-	0
Oc1ccccc1C=Nc1cccc2ccccc12	0	?	0	0	0
CNc1ccc(Br)cc1C(O)c1ccccc1 (stereo not drawn)	13µM	0	0	?	0
Cc1cc(Nc2ccccc2)n(-c2ccccc2)n1	0	0	?	0	0
COc1ccc(C2CC(=O)Oc3c(C(CCN4CCCC(C)C4)c4cc(OC)c(OC)c(OC)c4)c(OC)cc(OC)c32)cc1 (stereo not drawn)	0	-	-	0	-
O=C(NCc1cccnc1)C1CC(c2ccc(Cl)c(Cl)c2)=NO1 (stereo not drawn)	?	?	0	0	0
O=C(C=Cc1ccccc1)c1c[nH]c2ccccc2c1=O	-	0	-	-	-
Cc1ccn2c(Nc3ccc4c(c3)OCO4)c(-c3ccccn3)nc2c1	?	0	0	?	0
CN(Cc1nc2ccccc2c(=O)[nH]1)Cc1nc2ccsc2c(=O)[nH]1	0.4µM	0	0	5µM	0
COc1cccc(CCNC(=O)C2CCC(=O)N(C3CC3)C2)c1OC (stereo not drawn)	0	0	0	0	0
FC(F)(F)c1cccc(NC(=S)Nc2ccc(Cl)c(Cl)c2)c1	?	0	0	?	0
Cc1cc(NC(=O)C2CCCCC2)n(-c2nc3ccccc3[nH]2)n1	1.6µM	0	?	1.4µM	0
COC(=O)C1=C(C)C(c2ccc(OC)cc2)NC(=S)N1 (stereo not drawn)	10µM	0	0	0	0
Cc1nn(CC(=O)NNC(=S)NCC2CCCO2)c(C)c1Br (stereo not drawn)	0	0	0	0	0
N=C1SCC(=O)N1/N=C/c1ccccc1	11µM	0	0	?	0
CC(C)CC(=O)NC(=S)Nc1ccc(S(=O)(=O)NC(C)(C)C)cc1	?	0	0	?	0
O=C(CC(c1ccccc1)c1ccccc1O)N1CCCCC1 (stereo not drawn)	?	0	0	0	0
CC(=O)Nc1ccc(/C(C)=N/Nc2nc(Nc3ccccc3)nc(N3CCOCC3)n2)cc1	10µM	0	0	?	0
CCOc1ccc(C(=O)CSCCC(=O)O)cc1	0.28µM	0	0	0.32µM	0
Cc1ccc(NC(=O)Cc2ccc(F)cc2)cc1	?	0	0	0	0
O=C(Cc1cccc(NC(=O)C2CCCN(C(=O)C3CCCCC3)C2)c1)Nc1ccc(C(=O)N2CCCCC2)cc1 (stereo not drawn)	-	0	-	-	-
C/C(Cn1nnc([N+](=O)[O-])n1)=N\NC(=O)c1ccc(Cl)c(Cl)c1	13µM	0	0	?	0
Cc1cc(C)nc(SCNC(=O)c2ccccc2)n1	2.8µM	0	0	4µM	?
O=C1CC(N(O)C2CC(=O)N(Cc3ccccc3)C2=O)C(=O)N1Cc1ccccc1 (stereo not drawn)	0	0	0	?	0
N#CC1(P(=O)(c2ccccc2)c2ccccc2)CCCC1	0	0	0	0	111
COc1cc([N+](=O)[O-])cc(/C=N/NC(=O)C(C)Nc2cccc3ccccc23)c1O (stereo not drawn)	0.398µM	0	0	0.501µM	0
Brc1ccccc1/C=N/Nc1ccc2ccccc2n1	0.316µM	0	0	8.91µM	0
